PBM binding z-score data for seven sequences are collected here from the supplement of paper PMC6555819.

Holding throughout (assay): PBM binding z-score (relative to random genomic background probes); higher = stronger binding; sequences stand for … in GC…GCGATTGACAGCGTAGAATGAAGG
Assay [1] relates to FXR:RXRa (NR concentration 270 nM, RXRa partner concentration 90 nM). In outline: (§1)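 Binding z-scores take random background probes as their reference. They come from custom Agilent 4×180K protein-binding microarrays incubated 1 h with ligand-free nuclear receptor dimers, with antibodies against each partner (one per run) detecting binding. Scanned fluorescence was regression-normalized.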

The test system of assay [2] is LXRa:RXRa (NR concentration 270 nM, RXRa partner concentration 90 nM). A digest of the protocol:
as §1

In assay [3] the test system is LXRa homodimer (NR concentration 270 nM). A digest of the protocol: as §1
Assay [4] deals with LXRb:RXRa (NR concentration 270 nM, RXRa partner concentration 90 nM). A digest of the protocol: as §1
The test system of assay [5] is LXRb homodimer (NR concentration 270 nM). In outline: as §1
The test system of assay [6] is PPARa:RXRa (NR concentration 270 nM, RXRa partner concentration 90 nM). In outline:
as §1

Assay [7] relates to PPARg:RXRa (NR concentration 180 nM, RXRa partner concentration 90 nM). In outline: as §1
The subject of assay [8] is PPARg:RXRa 270nM:90nM, anti-RXR (NR concentration 270 nM, RXRa partner concentration 90 nM). A digest of the protocol:
as §1

Assay [9] has as its system PPARg:RXRa 30nM:10nM, anti-RXR (NR concentration 30 nM, RXRa partner concentration 10 nM). In outline:
as §1

For assay [10], the system named is PPARg:RXRa 90nM:30nM, anti-RXR (NR concentration 90 nM, RXRa partner concentration 30 nM). In outline: as §1
The subject of assay [11] is PPARg:RXRa DBDmut IVT, anti-RXR (DBD mutation: RXRa K156A/R161A, NR concentration 270 nM, RXRa partner concentration 90 nM). In outline: as §1
Assay [12] has as its system PPARg:RXRa IVT, anti-PPARg (NR concentration 270 nM, RXRa partner concentration 90 nM). A digest of the protocol:
as §1

Assay [13] relates to PPARg DBDmut:RXRa IVT, anti-PPARg (DBD mutation: PPARg1 K132A/R137A, NR concentration 270 nM, RXRa partner concentration 90 nM). In outline:
as §1

The test system of assay [14] is PPARg DBDmut IVT, anti-PPARg (DBD mutation: PPARg1 K132A/R137A, NR concentration 270 nM). In outline:
as §1

In assay [15] the test system is PPARg homodimer (NR concentration 180 nM). In outline: as §1
Assay [16] has as its system PXR:RXRa (NR concentration 270 nM, RXRa partner concentration 90 nM). A digest of the protocol:
as §1

The subject of assay [17] is PXR homodimer (NR concentration 270 nM). In outline:
as §1

The subject of assay [18] is RARa:RXR (NR concentration 270 nM, RXRa partner concentration 90 nM). In outline: as §1
The test system of assay [19] is RARa homodimer (NR concentration 270 nM). In outline:
as §1

For assay [20], the system named is RARb:RXRa (NR concentration 270 nM, RXRa partner concentration 90 nM). In outline:
as §1

For the sequence CCTACTGGGCCAAGAAGGTCATTGATGCCGATAA, the PBM binding z-score in assay [1] was 1.94; in assay [2] it was 2.35; in [3], 0.897; in [4] it was 2.47; in assay [5] it was -0.675; in [6], 3.5. In addition, the PBM binding z-score stood at 2.17 in assay [7]; 2.94 in assay [8]; 0.664 in [9]; 1.87 in assay [10]; 3.62 in assay [11]; 3.76 in [12]. For the same sequence, the PBM binding z-score is -1.15 in assay [13]; -1.07 in [14]; 1.85 in [15]; 3.13 in assay [16]; 1.54 in [17]; 3.23 in assay [18]. The PBM binding z-score in assay [19] turned out to be 0.531; in assay [20], 2.76.

Turning to CCTACTGGGCCAAAATGGTCATTGATGCCGATAA, the PBM binding z-score in [1] is -0.236; in assay [2], -0.291; in assay [3] it was -0.317; in assay [4] it was -0.55; in assay [5], -0.875; in assay [6] it was 0.318. For the same sequence, the PBM binding z-score in assay [7] is 0.666; in [8], 0.897; in [9], -0.124; in assay [10], 0.804; in assay [11] it was 2.55; in assay [12] it was 2.95. In addition, the PBM binding z-score in assay [13] was -0.67; in assay [14], -0.0275; in assay [15], 0.212; in [16], -0.439; in [17] it was -0.289; in assay [18], 0.45. For the same sequence, the PBM binding z-score in assay [19] came to 0.0345; in [20], 0.172.

In the case of TGAATGAGATTAAAGATCAGGGAACGTGGCGTCG, the PBM binding z-score in assay [1] is -0.229; in assay [2], -0.065; in assay [3], -0.329; in assay [4] it was -0.322; in assay [5], -0.389; in [6], 0.409. For the same sequence, the PBM binding z-score was 1.02 in assay [7]; 2.19 in assay [8]; 1.3 in assay [9]; 1.91 in assay [10]; -0.695 in assay [11]; -0.415 in assay [12]. Moreover, the PBM binding z-score is -1.12 in assay [13]; -0.126 in [14]; -0.076 in assay [15]; -0.42 in assay [16]; -0.498 in [17]; -0.467 in [18]. Further, the PBM binding z-score in assay [19] was 0.0825; in assay [20] it was -0.19.

On to CCTACTGGGCCAGGGTCATTGATCAGTCAAAGCA, for which the PBM binding z-score is 2.51 in assay [1]; 2.16 in [2]; 0.0124 in assay [3]; 2.58 in assay [4]; -1.02 in assay [5]; 4.14 in [6]. Also, the PBM binding z-score in assay [7] amounted to 3.23; in assay [8] it was 3.68; in [9], 0.898; in [10], 2.87; in [11], 1.49; in assay [12], 3.62. In addition, the PBM binding z-score was -1.03 in assay [13]; -0.896 in assay [14]; 0.994 in assay [15]; 3.06 in assay [16]; 0.381 in assay [17]; 3.61 in assay [18]. Further, the values for the PBM binding z-score in [19] and in assay [20] were -0.641 and 2.51, respectively.

GCTAGTTGGTCACTAAAAGGTCACACACCGGTCG: the PBM binding z-score in [1] stood at 3.49; in assay [2], 4.28; in assay [3], 4.38; in [4], 4.27; in [5], 0.864; in [6], 4.44. Also, the PBM binding z-score in assay [7] is 2; in assay [8] it was 3.69; in assay [9], 0.993; in assay [10] it was 2.6; in assay [11], 1.75; in assay [12], 3.25. Besides, the PBM binding z-score is -0.266 in assay [13]; -0.384 in assay [14]; 4.15 in assay [15]; 5.01 in assay [16]; 1.59 in assay [17]; 5.91 in assay [18]. For the same sequence, the PBM binding z-score stood at 1.48 in assay [19] and 4.49 in assay [20].

Take TCGAGTAGGTTACCAATGGGGCGTTCAGCTTTCT: the PBM binding z-score in [1] is -0.0945; in [2], 0.41; in assay [3] it was -0.684; in [4], 0.47; in [5], -0.564; in [6], 1.09. Besides, the PBM binding z-score in assay [7] was -0.0878; in [8] it was 1.06; in assay [9], 0.919; in [10], 1.03; in assay [11], 3.2; in assay [12], 2.46. The PBM binding z-score in assay [13] was -0.504; in assay [14], -0.846; in assay [15], 0.122; in [16], -0.176; in [17], -0.801; in assay [18] it was 0.167. Moreover, the PBM binding z-score in [19] is -0.443; in assay [20] it was 0.773.

As for ATATGTAGGTTACATCCGGGTCATTAAGGCTATG, the PBM binding z-score in assay [1] was determined as 2.39; in assay [2], 4.11; in [3], 1.5; in [4] it was 3.09; in assay [5], 0.566; in assay [6], 4.35. In addition, the PBM binding z-score in [7] was determined as 6.02; in assay [8] it was 5.08; in assay [9], 2.66; in assay [10], 4.28; in assay [11] it was 7.73; in [12], 7.28. For the same sequence, the PBM binding z-score was determined as 1.96 in assay [13]; 2.14 in [14]; 1.78 in [15]; 3.52 in assay [16]; 4.13 in assay [17]; 3.18 in assay [18]. Besides, the PBM binding z-score in assay [19] was determined as 0.456; in assay [20], 2.36.
